Bioassay records from PubChem.
An excerpt weighted towards active compounds, which were near 4.3% of everything screened.
CR mimetic SO – caloric restriction mimetics inhibiting age-related superoxide in yeast; S. cerevisiae aged cells, superoxide DHE fluorescence; hits give low values; superoxide response (% of plate mean), % at 10 µM; 0.18% of 330,000 active; AID 2690;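 active = superoxide response under a set limit, about three screen SD below normal, cut at about 65% in these data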;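 also: yeast aged for seven days with compound at 30 °C before DHE staining; 100% = average MFI of all compound-treated wells on the plate with controls excluded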
dFosB act – enhances mouse delta FosB homodimer DNA binding; P13346; purified delta FosB, TAMRA-CDK5 oligo fluorescence polarization; percent of positive-control signal above neutral wells; activation, % at 25 µM; 0.99% of 340,000 active; AID 493131;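 active = mean activation above about 17%, with every replicate also reaching it, limit read from the data, passing the limit was not always enough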
Target sequence (P13346 whole entry, looked up): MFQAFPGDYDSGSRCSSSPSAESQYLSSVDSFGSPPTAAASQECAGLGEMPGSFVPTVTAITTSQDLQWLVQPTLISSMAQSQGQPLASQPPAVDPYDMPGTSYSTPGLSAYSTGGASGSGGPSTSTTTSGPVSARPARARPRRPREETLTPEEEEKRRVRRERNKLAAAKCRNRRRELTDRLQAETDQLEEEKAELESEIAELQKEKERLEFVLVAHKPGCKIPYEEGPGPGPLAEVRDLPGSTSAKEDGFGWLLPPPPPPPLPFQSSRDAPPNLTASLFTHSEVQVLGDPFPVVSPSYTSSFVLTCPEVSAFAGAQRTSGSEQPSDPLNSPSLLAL
GRIN3A LBD mod – modulators (binders) of human NR3A ligand-binding domain; NR3A LBD differential scanning fluorimetry, Tm shift; 0% = protein alone, 100% = glycine-bound protein; Tm shift relative to glycine control, % at 25 µM; 2.5% of 340,000 active; AID 1259313;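 active = melting temperature shift of at least 10% of the positive control shift, at one fixed dose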
UBC13 polyUb – inhibitors of human UBC13 polyubiquitin chain formation. TR-FRET. inhibition, % at 20 µM. 0.47% of 330,000 active; in the data active = inhibition above about 45%, passing the limit was not always enough
Target sequence (P61088 whole entry, looked up): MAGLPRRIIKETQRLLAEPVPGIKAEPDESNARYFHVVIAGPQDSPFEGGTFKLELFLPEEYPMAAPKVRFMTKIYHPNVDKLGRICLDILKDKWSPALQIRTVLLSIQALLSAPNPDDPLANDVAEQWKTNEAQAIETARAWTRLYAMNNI
NALP1 inh – NALP1 inhibition; S. cerevisiae NALP1/ASC/caspase-1 growth, X-gal OD620, 72 h; inhibition, % at 10 µM; 0.61% of 280,000 active; in the data active = inhibition mostly above about 24%, no sharp cut-off; inactive = mostly below about 32%
Numbers without * were called inactive; nt = no result given.

SMILES | CR mimetic SO | dFosB act | GRIN3A LBD mod | UBC13 polyUb | NALP1 inh
COc1ccccc1C(=O)NCCC(=O)Nc1cccc(S(=O)(=O)N2CCCC2)c1 | 81 | -7 | 2 | 3 | nt
O=C(N/N=C/c1cccc(C(F)(F)F)c1)c1cc2c(s1)-c1ccccc1CC2 | 105 | -9 | 14* | 10 | 43
CCOC(=O)C(=O)/C(=C\N(C)C)c1onc(-c2c(Cl)cccc2Cl)c1C(=O)OC | 101 | 8 | 11* | 1 | 29
Cc1ccc(C(=O)C2C(=O)c3ccccc3C2=O)cc1 | 114 | -5 | -1 | -47 | -25
Cc1cc(NC(=O)c2ccc(S(=O)(=O)N(C)CC3CCCO3)cc2)no1 (stereo not given) | 91 | 0 | -1 | -16 | 9
CCSC(=O)N1c2ccc(OC)cc2C=CC1C#N (stereo not given) | nt | -6 | -1 | nt | nt
O=C(Nc1ccc(Cl)cc1)Nc1csc([N+](=O)[O-])c1 | 96 | nt | 33* | 6 | nt
CC(C)(CCC(=S)N1CCOCC1)c1ccccc1 | nt | -9 | 11* | nt | nt
COc1ccc(CNC(=O)C2CCN(c3nnc(N4CCCC4=O)s3)CC2)cc1 | 98 | -5 | -1 | 0 | 3
O=C(NNS(=O)(=O)c1ccc(F)cc1)c1cc(Cl)ccc1O | 95 | -1 | -3 | -7 | -3
O=C(Nc1ccccc1)Nc1ccc(Cl)c([N+](=O)[O-])c1 | 93 | 6 | 23* | -9 | 21
CCCCn1c(N)c(N(CC(C)C)C(=O)c2ccc(S(=O)(=O)N3CCCCC3)cc2)c(=O)[nH]c1=O | 103 | 3 | 1 | 2 | nt
C/C(=N\NC(=O)c1cccc(N/N=C(\C)c2cc(O)ccc2O)c1)c1cc(O)ccc1O | 77 | -12 | 14* | -16 | -16
Cc1ccccc1-c1nnc(SCc2ccc(F)cc2)o1 | 101 | -9 | 13* | -2 | 6
CCN1C[C@@H]2[C@@H]3C(=O)N(C)C(=O)[C@@H]3[C@](C)(C1=O)N2C(=O)c1ccc(C)cc1 | nt | 6 | 3 | nt | nt
O=C(CSc1nccc(-c2cccs2)n1)Nc1ccc(Cl)cc1 | 91 | -8 | 26* | 2 | -22
Clc1ccccc1-c1nn2c(COc3ccccc3)nnc2s1 | 109 | 0 | 1 | 8 | 40*
Nc1ccc(C(=O)c2cccs2)cn1 | 94 | -8 | 2 | -4 | 15
Cc1cc(-c2ccc(Cl)cc2)n2nc(N)nc2n1 | 111 | -6 | 0 | 6 | 10
O=C(CSc1nc2ccccc2s1)NNC(=S)Nc1ccc(Cl)cc1 | 101 | -6 | 32* | -15 | 20
Cc1cccc2cc(CN(Cc3cccs3)C3(c4nnnn4C4CCCC4)CCCC3)c(=O)[nH]c12 | 95 | -3 | 11* | -10 | 2
COc1ccc(CCNC(=O)CN(c2ccccc2OC)S(C)(=O)=O)cc1 | 97 | 4 | -1 | 2 | 30*
Cc1ccc2nc(-c3ccc(SCC(=O)O)nc3)[nH]c2c1 | 88 | 0 | 1 | 4 | -9
N=c1sccn1CC(=O)Nc1ccc(Cl)cc1[N+](=O)[O-] | 117 | -3 | 1 | -8 | 5
NC(=O)C(=O)N/N=C/c1c(F)c(F)c(F)c(F)c1F | 103 | 2 | 1 | -1 | 5
SMILES | CR mimetic SO | dFosB act | GRIN3A LBD mod | UBC13 polyUb | NALP1 inh
C#CCOCCOCCOCCNc1nc(N2CCN(C(=O)[C@H]([C@@H](C)CC)n3cc([C@@H](N)Cc4ccc(O)cc4)nn3)CC2)nc(N2CCN(C(=O)[C@H](CCCCN)n3cc([C@@H](N)CC(C)C)nn3)CC2)n1 | 106 | nt | nt | 97* | 6
Cc1cccc(-c2ccc3c(c2)C2CC3CCN2C)c1 (stereo not given) | nt | 1 | -1 | nt | nt
O=C(Nc1cccc(Cl)c1)Nc1ccc2c(c1)OCO2 | 100 | -7 | 33* | 0 | -2
O=C(OCc1nc2ccccc2s1)c1ccccc1O | 91 | -10 | 1 | 1 | 22
C[C@H]1CCC[C@]2(O[C@H](CCO)C[C@@H](O)[C@@H]2O)O1 | 97 | -4 | 0 | -3 | nt
Cc1ccc(NC(=S)N(CCN(C)C)Cc2cc3cc(C)ccc3[nH]c2=O)cc1 | 107 | 3 | -2 | 11 | 18*
C[C@@H]1NC(=O)[C@H](CCC(N)=O)NC(=O)c2cc([N+](=O)[O-])cc(I)c2NCCC[C@@H](C(N)=O)NC1=O | 102 | -1 | 2 | -8 | 14
CCCCS(=O)(=O)Nc1ccc2ncn(C)c(=O)c2c1 | 85 | 4 | 11* | 11 | -12
COc1ccc(-c2csc(NC(=O)c3ccccc3NS(=O)(=O)c3ccc(C)cc3)n2)cc1 | 96 | -9 | 29* | -9 | 22
OC(COc1ccc(F)cc1Cl)CN1CCC(Cc2ccccc2)CC1 (stereo not given) | 110 | -6 | 0 | 8 | 42*
COc1c(F)c(F)c(C(=O)Nc2ccc(-c3nc4ccccc4[nH]3)cc2)c(F)c1F | 96 | 12 | 13* | 17 | 14
CC(=O)c1ccc(-c2ccc(C(=O)NC3CC(C)(C)NC(C)(C)C3)o2)cc1 | 94 | -25 | -1 | 19 | nt
CCOC(=O)Cn1c(C)[n+](CC(=O)c2ccccc2)c2ccccc21 | 65* | -5 | -6 | 3 | 8
NC(=O)CC(NC(=O)Cc1cccc2ccccc12)c1ccc(NCc2ccccn2)c([N+](=O)[O-])c1 (stereo not given) | 100 | -4 | -2 | -26 | nt
CCn1c(SCC(=O)N2CCCC2)nnc1-c1ccco1 | 84 | -2 | 2 | 2 | 9
C#CCOCCOCCOCCNc1nc(N2CCN(C(=O)CCCCCCCCCCNC(=O)[C@H](CCCCN)n3cc(C[C@@H](C)CC)nn3)CC2)nc(N2CCN(C(=O)CCCCCCCCCCNC(=O)[C@@H]([C@H](C)O)n3cc(C)nn3)CC2)n1 | 100 | -338 | 11* | 118* | nt
O=C(NC(=S)Nc1ccccc1)c1cc([N+](=O)[O-])ccc1N1CCOCC1 | 118 | -11 | -5 | -11 | 26*
CCCN(CC(=O)Nc1ccccc1OC)C(=O)Cn1[nH]c(=O)c2ccccc2c1=O | 81 | -7 | 0 | 6 | nt
Cc1nnc2nc(-c3ccccc3)nc(-c3ccccc3)n12 | 96 | -41 | 12* | 21 | -1
CC(=O)N1Cc2ccccc2CC1C(=O)NCc1ccccc1F (stereo not given) | 109 | 2 | 2 | 1 | 9
O=C(NCCN1CCN(c2ccccc2)CC1)c1ccc(NC(=O)C2CCCO2)cc1 (stereo not given) | 108 | -2 | -1 | -17 | 42*
C/C(=N\Nc1nc2ccccc2nc1C)c1ccccc1O | 90 | 0 | 2 | -14 | 9
O=C(N/N=C/c1cccc(O)c1)c1ccc(-n2cnnn2)cc1 | nt | -2 | nt | -2 | nt
CCN(Cc1ccccc1)C(=O)Cc1c[nH]c2ccccc12 | 101 | -5 | 1 | 2 | 3
COc1ccccc1/C=N/Nc1cc(C)nc2ccc(C)cc12 | 98 | -4 | -1 | -6 | 22
Cc1ccc(C)c(NC(=O)CCC(=O)NN=C2CCCC2)c1 | 75 | 0 | 1 | -5 | 19
CCOC(=O)c1c(-c2ccc(OC)cc2)oc2cc(Br)c(O)cc12 | 104 | -2 | 13* | 27 | 20
O=C(Nc1ccccc1C(=O)O)c1cccc(S(=O)(=O)Nc2ccc(Br)cc2)c1 | 98 | -5 | 12* | -16 | 12
O=C(Nc1cccc(NC(=O)c2cccs2)c1)c1ccc(Br)o1 | 112 | -13 | 16* | -3 | 27
